DT40 TDP1 CPT = qHTS for Inhibitors of human tyrosyl-DNA phosphodiesterase 1 (TDP1): qHTS in cells in presence of CPT | 12% of 420,000 active | Potency, µM (highest dose often 46.2 µM), actives largely listed as inhibitors | chicken DT40 Tdp1-/-;hTDP1 cells + 20 nM CPT, ATP luminescence, 48 h | AID 686979, 2013; further: nearly all actives have a fitted effect of over 55% in size
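Chicken DT40 Tdp1-/- cells complemented with human TDP1, 400 cells/well, exposed to compounds plus 20 nM camptothecin for at least 48 h at 37 C; viability read as ATP content by CellTiter-Glo luminescence.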
TDP1 cell noCPT = qHTS for Inhibitors of human tyrosyl-DNA phosphodiesterase 1 (TDP1): qHTS in cells in absence of CPT. Potency, µM (doses to about 46.2 µM), most hits filed as inhibitors. 15% of 420,000 active. AID 686978, 2013. DT40 Tdp1-/- hTDP1 cells, no CPT, ATP luminescence, 48 h; further: nearly all actives have a fitted effect of over 55% in size
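Luminescent ATP content (CellTiter-Glo) served as the growth readout. Knockout chicken DT40 cells expressing human TDP1 were exposed to compounds without camptothecin for a minimum 48 hr at 37 °C.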
ClpP mod = qHTS Assay for Activators of ClpP | purified B. subtilis ClpP, FRET peptide cleavage, 20 min | Potency, µM (top dose mostly 57.5 µM) | 1.9% of 340,000 active; active means well fitted falling curve with a large enough effect; inconclusive means small, poorly fitted or top-dose-only effect; inactive means no such curve, though single readings can be large or run the other way; further: the source files actives as falling curves though it sought activators and does not explain the sign; nearly all actives have a fitted effect of over 65% in size
Target sequence (P80244 whole entry, looked up): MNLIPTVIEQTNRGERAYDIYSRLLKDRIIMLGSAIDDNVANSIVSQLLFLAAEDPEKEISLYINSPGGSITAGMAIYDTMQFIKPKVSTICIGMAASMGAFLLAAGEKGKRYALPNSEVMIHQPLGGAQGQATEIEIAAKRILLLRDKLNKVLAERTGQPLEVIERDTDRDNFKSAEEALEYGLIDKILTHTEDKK
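ClpP 10 microg/mL final, pH 8 Tris/KCl buffer with BSA, glycerol, Tween-20; compound pinned in; FRET-FV substrate; RT 20 min; Ex320/Em430; ΔFRET vs ADEP 5.8 microM, DMSO, no enzyme.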
TDP1 inh = qHTS Assay for Inhibitors of Tyrosyl-DNA Phosphodiesterase (TDP1). recombinant TDP1, AlphaScreen DNA substrate cleavage. Potency, µM (series often up to 130 µM), most hits filed as inhibitors. 0.28% of 350,000 active; further: nearly all actives have a fitted effect of over 40% in size
Target sequence (Q9NUW8 whole entry, looked up): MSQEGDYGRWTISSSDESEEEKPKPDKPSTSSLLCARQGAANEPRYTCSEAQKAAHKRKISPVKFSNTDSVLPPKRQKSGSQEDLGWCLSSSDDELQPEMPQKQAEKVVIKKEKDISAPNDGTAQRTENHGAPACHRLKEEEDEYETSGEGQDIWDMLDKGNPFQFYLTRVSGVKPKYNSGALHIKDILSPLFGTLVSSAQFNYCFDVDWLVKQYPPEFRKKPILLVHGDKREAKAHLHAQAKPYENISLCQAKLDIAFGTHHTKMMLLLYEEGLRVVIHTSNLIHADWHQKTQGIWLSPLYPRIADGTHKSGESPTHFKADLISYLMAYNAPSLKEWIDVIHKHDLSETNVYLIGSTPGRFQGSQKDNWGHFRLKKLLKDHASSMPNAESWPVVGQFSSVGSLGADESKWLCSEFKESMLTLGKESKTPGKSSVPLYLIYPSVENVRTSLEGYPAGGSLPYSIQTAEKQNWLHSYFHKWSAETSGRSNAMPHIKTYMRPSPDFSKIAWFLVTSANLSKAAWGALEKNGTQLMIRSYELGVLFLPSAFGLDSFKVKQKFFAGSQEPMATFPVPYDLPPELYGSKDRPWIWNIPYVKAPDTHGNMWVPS
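Here, a 5' biotin and 3' phosphotyrosine-FITC DNA oligonucleotide reports Tdp1 activity: intact substrate bridges AlphaScreen beads, while cleavage leaves a 3' phosphate and drops signal. All incubations at room temperature.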
Of the large screens only hits and unclear results are named; the others gave an inactive call; ! = not active in a repeat. This is a sample that favours compounds with a hit; in the whole collection about 17% have one here. Unless noted, the call rests on the fitted dose curve; in most records, active means well fitted curve in the direction sought with a large enough effect; inconclusive means small, poorly fitted or top-dose-only effect, or another doubt; inactive means no such curve, though single readings can be large; an effect the other way counts as inactive or inconclusive.

COc1ccc(S(=O)(=O)N2CCC(C(=O)Nc3nccs3)CC2)cc1	none
O=C(c1cn(-c2ccccc2)nc1-c1cccnc1)N1CCCC(C(F)(F)F)C1 (centres undefined)	TDP1 cell noCPT inconclusive (no result: TDP1 inh)
COc1ccc(S(=O)(=O)N(CCc2ccccc2)CC(=O)Nc2ccc(C)c(C)c2)cc1OC	DT40 TDP1 CPT 15µM, TDP1 cell noCPT 16µM
COc1ccc(-c2nnn(Cc3ccccc3)n2)cc1OC	none (no result: ClpP mod, TDP1 inh)
COc1ccccc1N1CCN(C(=O)c2oc3c(c2C)C(=O)CC(C)(C)C3)CC1	DT40 TDP1 CPT 15µM, TDP1 cell noCPT 6.5µM
COc1ccc(CCN2CC(O)=C(c3nc4ccccc4c(=O)[nH]3)C2=N)cc1OC	DT40 TDP1 CPT inconclusive, TDP1 cell noCPT 18µM, ClpP mod 22µM
Fc1ccc(CSc2nc3ccccc3[nH]2)c2ccccc12	DT40 TDP1 CPT inconclusive, TDP1 cell noCPT 21µM
COc1ccc(C2CC(c3ccc4ccccc4c3)=NN2C(=O)CN2C(=O)CCC2=O)cc1 (centres undefined)	DT40 TDP1 CPT 25.9µM, TDP1 cell noCPT 23.1µM (no result: ClpP mod)
Clc1nc(NCc2ccco2)c2ccccc2n1	DT40 TDP1 CPT inconclusive, TDP1 cell noCPT 7.1µM (no result: TDP1 inh)
Cc1c(-c2ccc(Br)cc2)nc2ccccn12	TDP1 cell noCPT inconclusive, ClpP mod 25µM
CN(CCOc1ccccc1)C(=O)c1ccc(Cl)c(S(=O)(=O)N2CCCCC2)c1	DT40 TDP1 CPT inconclusive, TDP1 cell noCPT inconclusive
CCc1nc(CN(C)C(=O)C2CCC(=O)N(CCc3cccc(F)c3)C2)no1 (centres undefined)	none
CC(C)NC(=O)CSc1nc2ccccc2c(=O)n1CCCOC(C)C	none
Cc1ccc(S(=O)(=O)NN2C(=O)c3ccccc3NC2(C)C)cc1	ClpP mod 15.8µM
CC(C)C[C@H](NC(=O)c1nc[nH]c1C(=O)N1CCN(c2ccccc2)CC1)C(=O)OC(C)(C)C	DT40 TDP1 CPT 21µM, TDP1 cell noCPT inconclusive
COc1ccc(CCNC(=O)c2c(O)c3ccccc3[nH]c2=O)cc1OC	TDP1 cell noCPT inconclusive (no result: TDP1 inh)
CCCCNC(=O)c1nc(C2CCN(S(=O)(=O)c3cccc(C(F)(F)F)c3)CC2)oc1-c1cccc(C(F)(F)F)c1	none (no result: TDP1 inh)
Cn1c(O)c(N=NC(=O)CNC(=O)c2ccco2)c2ccccc21	none
Cc1ccc(C(=O)N2CCN(c3ccc(F)cc3)CC2)cc1S(=O)(=O)N1CCCCC1	DT40 TDP1 CPT 29.1µM, TDP1 cell noCPT 16.4µM
CCS(=O)(=O)Nc1ccc(C2=NN(C(=O)c3ccccc3)C(c3cccs3)C2)cc1 (centres undefined)	DT40 TDP1 CPT 23µM, TDP1 cell noCPT 21µM
O=C(OCc1cn([C@@H]2CN(C(=O)C3CCCCC3)[C@@H](c3ccc(Cl)cc3)C[C@H]2O)nn1)c1ccccc1	TDP1 cell noCPT inconclusive (no result: TDP1 inh)
CCOc1ccc(C2=Nc3ccccc3C(c3ccc(N4CCOCC4)cc3)=NN2)cc1	DT40 TDP1 CPT 23µM, TDP1 cell noCPT 13µM
CCOC(=O)c1cc(-c2ccccc2)n(CCC(=O)Nc2ccc(C(F)(F)F)cc2)c1C	DT40 TDP1 CPT 7.3µM, TDP1 cell noCPT 7.3µM
O=C(c1ccc(F)c(F)c1)N1CCOc2ccc(CN3CCN(Cc4ccccn4)CC3)cc2C1	none (no result: ClpP mod, TDP1 inh)
Cc1cccc(CNC(=O)c2ccc3nc(Cc4ccccc4)oc3c2)c1	DT40 TDP1 CPT 20.6µM, TDP1 cell noCPT 23.1µM
CCn1c2ccccc2c2cc(NC(=O)Cc3ccc(S(=O)(=O)N4CCOCC4)s3)ccc21	DT40 TDP1 CPT inconclusive, TDP1 cell noCPT inconclusive
CCO[C@@H]1OC(C(=O)N2CCN(Cc3ccc4c(c3)OCO4)CC2)=C[C@H](c2coc3ccccc3c2=O)[C@H]1CCCO	DT40 TDP1 CPT 16µM, TDP1 cell noCPT 18µM
COc1ccc2c(=O)c(C(=O)NCCc3ccccc3)c[nH]c2c1	DT40 TDP1 CPT 16µM, TDP1 cell noCPT inconclusive (no result: TDP1 inh)
CC(C)(C)NC(=O)[C@@H]1CN(Cc2cccnc2)CCN1C[C@@H](O)C[C@@H](Cc1ccccc1)C(=O)N[C@H]1c2ccccc2C[C@H]1O	DT40 TDP1 CPT inconclusive, TDP1 cell noCPT 12µM! (no result: TDP1 inh)
COc1cc(SC)ccc1C(=O)NCCc1ccccc1	DT40 TDP1 CPT 14.6µM, ClpP mod inconclusive
COc1cc(C(C(=O)NC2CCCC2)N(CCO)C(=O)Cn2nnc(-c3ccc(C)o3)n2)ccc1O (centres undefined)	none (no result: ClpP mod)
O=C(c1ccco1)N1N=C(c2ccc(Br)cc2)CC1c1ccco1 (centres undefined)	DT40 TDP1 CPT 8.2µM, TDP1 cell noCPT 5.2µM
CCOc1ccccc1NC(=O)c1nc(-c2ccccc2)oc1C	DT40 TDP1 CPT inconclusive
Cc1ccc(N2CCN(/N=C/c3sccc3C)CC2)cc1	none
CC(=O)Nc1cccc(OCCCOc2ccc([N+](=O)[O-])cc2)c1	DT40 TDP1 CPT 13µM, TDP1 cell noCPT 3.66µM (no result: TDP1 inh)
O=C(NCCCN1CCOCC1)C(c1ccccc1)c1ccccc1	none
CC1CCN(S(=O)(=O)c2ccc(C(=O)Nc3nc4ccc(F)cc4s3)cc2)CC1	DT40 TDP1 CPT inconclusive
COC(=O)c1c(C)c2c(C)cc3ccccn3c-2c1C(=O)OC	DT40 TDP1 CPT inconclusive, TDP1 cell noCPT 29µM
COc1ccccc1NS(=O)(=O)c1cccc(NC(=O)Nc2cccc(Cl)c2)c1	DT40 TDP1 CPT 20.6µM, TDP1 cell noCPT 20.6µM
CCc1cc2cc(C)ccc2nc1SCC(=O)N1CCN(C(=O)c2ccco2)CC1	DT40 TDP1 CPT 13µM, TDP1 cell noCPT 21µM
CCN1CCN(CCc2nc3cc(NC(=O)COc4ccc(Cl)cc4)ccc3n2C)CC1	DT40 TDP1 CPT inconclusive, TDP1 cell noCPT inconclusive
CCC(NC(=O)c1cc(COc2ccc(OC)cc2Cl)on1)c1ccncc1 (centres undefined)	DT40 TDP1 CPT inconclusive, TDP1 cell noCPT 12µM
O=C(O)C/C(=C\c1cccc(NC(=O)c2ccccc2Cl)c1)c1nc2ccccc2s1	DT40 TDP1 CPT inconclusive, TDP1 cell noCPT inconclusive (no result: TDP1 inh)
CC(Sc1nc2sc3c(c2c(=O)n1-c1ccccc1)CCCC3)C(=O)O (centres undefined)	none
COC(=O)c1ccccc1NC(=O)c1ccc2c(c1)CCN2S(=O)(=O)c1ccc(Cl)cc1	none
COc1ccccc1CCNC(=O)C(=O)NCC(c1ccco1)S(=O)(=O)c1ccc(F)cc1 (centres undefined)	DT40 TDP1 CPT 16.4µM, TDP1 cell noCPT inconclusive
O=C(Nc1ccccc1C(=O)NC(Cc1ccccc1)C(=O)NC1CCCCC1)c1ccccc1 (centres undefined)	DT40 TDP1 CPT inconclusive, TDP1 cell noCPT 26µM
O=C(Nc1cccc(Oc2ccc(C(=O)O)c(C(=O)O)c2)c1)c1ccc(-c2ccccc2)cc1	TDP1 inh 44.7µM
CC(C)c1ccc(NC(=O)CSc2nc3ccccc3nc2N2CCCC2)cc1	DT40 TDP1 CPT 18.4µM, TDP1 cell noCPT 13µM (no result: TDP1 inh)
Cc1cccc(OCC(=O)Nc2ccc3c(c2)nc(CCN2CCCCC2)n3C)c1	none
